A selection: hits, their analogues and other compounds. The true share with any hit is near 2.2%.
GLP-1R agonist = GLP-1 receptor (human) agonism. Potency, µM (highest dose often 45.6 µM), inactives show at the top dose activation, hits mostly activators. 380,000 tested, 0.007% active. AID 624172. HEK293 GLP-1R CRE-luciferase, luminescence, 4-6 h; cells express a hypersensitive GLP-1R form; also: potency is read from the fitted curve at half-maximal effect; % of control where 0% means no effect
Target sequence (P43220 whole entry, looked up): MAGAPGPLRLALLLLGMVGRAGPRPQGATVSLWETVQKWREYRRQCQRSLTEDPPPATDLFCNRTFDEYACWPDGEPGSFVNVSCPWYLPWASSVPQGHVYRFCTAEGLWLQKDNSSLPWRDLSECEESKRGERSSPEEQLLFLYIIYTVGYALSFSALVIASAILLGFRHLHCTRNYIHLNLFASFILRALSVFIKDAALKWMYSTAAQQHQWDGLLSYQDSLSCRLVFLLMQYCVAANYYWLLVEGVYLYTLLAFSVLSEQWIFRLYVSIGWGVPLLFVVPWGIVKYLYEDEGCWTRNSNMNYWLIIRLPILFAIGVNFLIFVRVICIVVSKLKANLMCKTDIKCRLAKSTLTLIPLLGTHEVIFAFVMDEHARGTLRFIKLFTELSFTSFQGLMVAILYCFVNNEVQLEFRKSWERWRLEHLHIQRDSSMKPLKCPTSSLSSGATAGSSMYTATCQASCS
uPA surface inh = blocks generation of uPA at the cell surface. AID 540303. Potency, µM (top dose mostly 38.3 µM), for inactives: at the top dose activity change, negative = inhibition, usual class: inhibitors. cell surface uPA generation assay, qHTS. 330,000 tested, 0.31% active; active = well fitted inhibition curve with a large enough effect; inconclusive = small, poorly fitted or top-dose-only effect; inactive = no such curve, though single readings can be large or run the other way; tested in mouse RAW 264.7 cells; also: potency is read from the fitted curve at half-maximal effect; % is scaled to controls: 0 for no effect and ±100 for the full control effect; nearly all actives have a fitted effect of over 55% in size
CCT modulator = cytosolic chaperonin activity modulation; purified chaperonin ATPase assay, HTRF ADP detection, 30 min; activity change, % (concentration not given with the values), hits read low; 360,000 tested, 0.3% active; AID 651819; in the data active = activity change below about -30%; also: % is scaled to controls: 0 for no effect and ±100 for the full control effect
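TRiC at 40 or 20 nM final (batch-dependent) in 30 mM Tris pH 7.4, 100 mM KCl, 5 mM MgCl2, 1 mM DTT, with compound at single 76 uM and 10 uM ATP, 30 min at 37 deg C. ADP detected by HTRF Transcreener, 665/615 ratio.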
GLP1R inv ag = acts as inverse agonist at human GLP-1 receptor; 410,000 tested, 1.6% active; Potency, µM (highest dose often 38.3 µM), inactives show at the highest dose activity change, negative = inhibition, actives largely listed as inhibitors; AID 624417; HEK293 GLP-1R CRE-luciferase, luminescence, 24 h; GLP-1R form is constitutively active; also: potency is read from the fitted curve at half-maximal effect; % is scaled to controls: 0 for no effect and ±100 for the full control effect; nearly all actives have a fitted effect of over 55% in size
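Inverse agonism was detected as reduced cAMP-driven luciferase luminescence after 24 h compound treatment. The cells were HEK293 clones expressing constitutively active human GLP-1R with the reporter. Reporter-only and GPR119 cell lines served as counterscreen controls.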
GLP1R cytotox = cytotoxicity in counter-screen for GLP-1R inverse agonists; Potency, µM (doses to about 38.3 µM), for inactives: at the top dose activity change, negative = inhibition, most hits filed as inhibitors; AID 624418; 410,000 tested, 0.13% active; HEK293 cAMP-luciferase reporter cells, luminescence, 24 h;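 also: loss of luciferase light is scored as toxicity; potency is read from the fitted curve at half-maximal effect; % is scaled to controls: 0 for no effect and ±100 for the full control effect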
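Luminescence readout: signal drop marks cytotoxicity. Plated cells grew 12 h at 37 °C, 5% CO2, received 23 nL compound for 24 h, then got luciferase reagent, read after 12 min at RT.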
Mm-Cpn inhibitor = inhibitors of Methanococcus maripaludis chaperonin TRiC (MmCpn). purified Mm-Cpn ATPase, ADP Transcreener TR-FRET. Potency, µM (highest dose often 76.9 µM), inactives show top-dose activity, negative = inhibition, actives largely listed as inhibitors. 330,000 tested, 0.031% active. AID 504842; also: potency is read from the fitted curve at half-maximal effect; % is scaled to controls: 0 for no effect and ±100 for the full control effect; nearly all actives have a fitted effect of over 80% in size
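Purified archaeal chaperonin (25 nM final) was preincubated with compound for 10 min at 37°C, then ATP (10 uM final) was added for 30 min at 37°C in Tris pH 7.4/KCl/MgCl2/DTT buffer. ADP was quantified by HTRF Transcreener TR-FRET.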
* hit, by the source's call. Unless noted, calls follow the shape of the dose curve; as a rule, active = well fitted curve in the direction sought with a large enough effect; inconclusive = small, poorly fitted or top-dose-only effect, or another doubt; inactive = no such curve, though single readings can be large; an effect the other way counts as inactive or inconclusive.

How did O=C(COC(=O)c1ccc([N+](=O)[O-])cc1)Nc1ccc(Cl)cn1 do in these assays?
GLP-1R agonist: 5%; uPA surface inh: 3%; CCT modulator: -5; GLP1R inv ag: 20%; GLP1R cytotox: 4%; Mm-Cpn inhibitor: 1%

Results for CC(C)COc1ccc(C(=O)N2CCCCC2CCN2CCOCC2)cc1 (centres undefined) ?
GLP1R inv ag: 3%; GLP1R cytotox: 1%

What do the screens show for `CSc1ccc(CCNC(=O)c2ccc(-c3nc(COc4ccc(C)cc4)c(C)o3)cc2)cc1`?
GLP1R inv ag: 8%; GLP1R cytotox: -8%

What do the screens show for `COc1ccccc1N1CCN(S(=O)(=O)CCNC(=O)Cc2ccc(F)cc2)CC1`?
GLP-1R agonist: 2%; uPA surface inh: 7.1µM*; CCT modulator: 2; GLP1R inv ag: inconclusive; GLP1R cytotox: inconclusive; Mm-Cpn inhibitor: 0%

What do the screens show for `CC(NCC(=O)Nc1ccccc1C(=O)NC1CC1)c1cccc(C(F)(F)F)c1` (centres undefined)?
GLP-1R agonist: 11%; uPA surface inh: 10%; CCT modulator: 0; GLP1R inv ag: 13µM*; GLP1R cytotox: 0%; Mm-Cpn inhibitor: -3%

What do the screens show for `C=C(C)c1cccc(C(C)(C)NC(=O)Nc2nnc(C(C)C)s2)c1`?
GLP-1R agonist: 9%; uPA surface inh: -5%; CCT modulator: 0; GLP1R inv ag: 10µM*; GLP1R cytotox: 8%; Mm-Cpn inhibitor: 0%

Results for CCc1ccc(C2=NN(C(=O)OC)C(O)(C(F)(F)F)C2)cc1 (centres undefined) ?
GLP-1R agonist: -1%; uPA surface inh: -46%; CCT modulator: 0; GLP1R inv ag: 7.9µM*; GLP1R cytotox: 0%; Mm-Cpn inhibitor: -1%

What do the screens show for `CCN(c1ccc(Cl)cc1)S(=O)(=O)c1nnc(NC(=O)C2CCCCC2)s1`?
GLP1R inv ag: -19%; GLP1R cytotox: -6%

How did CC(Oc1cccc(Br)c1)C(=O)NNC(=O)c1ccccn1 (centres undefined) do in these assays?
GLP-1R agonist: 1%; uPA surface inh: inconclusive; CCT modulator: 0; GLP1R inv ag: 11µM*; GLP1R cytotox: inconclusive; Mm-Cpn inhibitor: 0%

How did COc1ccc(S(=O)(=O)N2CCc3ccccc32)cc1C(=O)Nc1ccc(C(N)=O)cc1 do in these assays?
GLP-1R agonist: 0%; uPA surface inh: 14µM*; CCT modulator: 0; GLP1R inv ag: inconclusive; GLP1R cytotox: inconclusive; Mm-Cpn inhibitor: 0%

What do the screens show for `CC(C)(C)c1ccc(OCCOc2ccc(C(C)(C)C)cc2NC=O)c(NC=O)c1`?
GLP-1R agonist: 5%; uPA surface inh: inconclusive; CCT modulator: 0; GLP1R inv ag: 4.5µM*; GLP1R cytotox: 4%; Mm-Cpn inhibitor: -2%

How did CCOC(=O)N1CCN(C(=O)C[C@@H]2C[C@@]3(C(=O)OC)CCCCC=C3N(Cc3ccc(Cl)cc3Cl)C2=O)CC1 do in these assays?
GLP-1R agonist: -2%; CCT modulator: 0; GLP1R inv ag: 11µM*; GLP1R cytotox: -14%

Results for CCC(=O)OC1CCC2C3CCc4cc(O)ccc4C3CCC12C (centres undefined) ?
GLP-1R agonist: 4%

Results for CC(C)N(CCNCC(O)COc1ccc(C(C)(C)c2ccccc2)cc1)C(C)C (centres undefined) ?
GLP-1R agonist: 9%; CCT modulator: 2; GLP1R inv ag: 4µM*; GLP1R cytotox: inconclusive; Mm-Cpn inhibitor: -1%

What do the screens show for `O=C(Nc1ccc(F)c(Cl)c1)C1Cc2ccccc2CN1S(=O)(=O)c1ccc(F)cc1` (centres undefined)?
GLP1R inv ag: 10µM*; GLP1R cytotox: -5%

How did O=C(NNC(=S)Nc1ccc(Cl)cc1)c1cccs1 do in these assays?
GLP-1R agonist: -6%; uPA surface inh: -6%; CCT modulator: -71*; GLP1R inv ag: 2%; GLP1R cytotox: 1%; Mm-Cpn inhibitor: -2%

Results for CCNc1oc(/C=C/c2ccc(OCC)cc2)nc1C#N ?
GLP-1R agonist: 21%; uPA surface inh: 3.2µM*; CCT modulator: -2; GLP1R inv ag: -16%; GLP1R cytotox: -2%; Mm-Cpn inhibitor: -2%

What do the screens show for `COc1ccc(OCc2n(CC(=O)OC3CC(C)CCC3C(C)C)c3ccccc3[n+]2C)cc1` (centres undefined)?
GLP-1R agonist: 1%; uPA surface inh: inconclusive; CCT modulator: -1; GLP1R inv ag: inconclusive; GLP1R cytotox: inconclusive; Mm-Cpn inhibitor: 2%

Results for Cc1ccccc1Cn1nc(C)c(NC(=O)c2noc3c2CC(C(C)(C)C)CC3)c1C (centres undefined) ?
GLP-1R agonist: 7%; CCT modulator: 0; GLP1R inv ag: 10µM*; GLP1R cytotox: -38%; Mm-Cpn inhibitor: -8%

How did Cc1ccc(N2CC(NC(=O)C(=O)c3c[nH]c4ccccc34)CC2=O)cc1 (centres undefined) do in these assays?
GLP1R inv ag: 5%; GLP1R cytotox: 0%

Results for COc1ccc(/C=N/NC(=O)c2cc(C)oc2C)cc1OCc1ccccc1 ?
GLP-1R agonist: 14%; uPA surface inh: -7%; CCT modulator: 1; GLP1R inv ag: inconclusive; GLP1R cytotox: 7%; Mm-Cpn inhibitor: 4%

Results for COC(=O)Cc1c(C)c2ccc3c(c2oc1=O)CN(Cc1ccccc1OC)CO3 ?
GLP1R inv ag: 10%; GLP1R cytotox: 125%

What do the screens show for `CNC(=S)N(Cc1ccc(OC)cc1)C1CC(=O)N(c2ccc(Cl)cc2)C1=O` (centres undefined)?
GLP-1R agonist: -2%; uPA surface inh: 2%; CCT modulator: 1; GLP1R inv ag: 11µM*; GLP1R cytotox: -16%; Mm-Cpn inhibitor: -6%

What do the screens show for `Cc1ccc(NC(=O)c2cnc(SCC(=O)N3CCCc4ccccc43)n(C)c2=O)cc1`?
GLP1R inv ag: -8%; GLP1R cytotox: 9%

How did Cc1nn(CC(=O)NCc2ccc(N(C)C)cc2)c(=O)c2nn(-c3ccccc3)c(C)c12 do in these assays?
GLP1R inv ag: -26%; GLP1R cytotox: -3%

What do the screens show for `Cc1ccc(C)c(N(CC(=O)Nc2cc(Cl)ccc2Oc2ccccc2)S(C)(=O)=O)c1`?
GLP-1R agonist: -8%; uPA surface inh: -4%; CCT modulator: -1; GLP1R inv ag: 5µM*; GLP1R cytotox: -2%; Mm-Cpn inhibitor: 0%

How did COCCCNC(=O)c1cccc2c(-c3ccc(OC)cc3C)coc12 do in these assays?
GLP-1R agonist: 0%; CCT modulator: 0; GLP1R inv ag: inconclusive; GLP1R cytotox: -9%

What do the screens show for `CCn1nc(-c2ccccc2)c(-c2ccccc2)c(C(=O)Nc2ccccc2C(N)=O)c1=O`?
GLP1R inv ag: 14%; GLP1R cytotox: -1%

Screens deposited in PubChem BioAssay by National Center for Advancing Translational Sciences (NCATS).
